High-throughput results (PubChem BioAssay)
An excerpt weighted towards active compounds, which were near 2.4% of everything screened.
PfM18AAP inh: blocks P. falciparum M18 aspartyl aminopeptidase | recombinant PfM18AAP, H-Glu-NHMec fluorogenic cleavage | inhibition, % at 7.35 µM | hit rate 1.2% among 290,000;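 active = inhibition above the campaign mean inhibition over all tested compounds plus 3 SD, cut at about 28% in these data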;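 note: 0% = plate median of test compound wells and 100% = 2 mM ZnCl2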
PABP polyA inh: PABP-poly(A) binding inhibition; AID 2014; inhibition, % at 35 µM; hit rate 1% among 290,000; PABP-poly(A) RNA binding, fluorescence polarization; P11940;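 note: calls also rest on retests at 20 µM and on dose response follow-up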
eIF4H FP inh: inhibitors of RNA binding by human eIF4H. Q15056. eIF4H fluorescence polarization binding assay. inhibition, % at 35 µM. hit rate 0.94% among 290,000. AID 2012;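 note: calls also rest on retests at 20 µM and on dose response follow-up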
eIF4E 4G PPI: eIF4E/eIF4G interaction inhibition in translation initiation. hit rate 0.37% among 220,000. inhibition, % at 21.7 µM. AID 782. TR-FRET eIF4E-eIF4GI(517-606) binding, 2 h. P63073+Q04637;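 active = inhibition above about 30%, limit read from the data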;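 note: 0% = full FRET control wells and 100% = background wells lacking eIF4GI fragment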
PERK inh: blocks human PERK kinase. CHO PERK-DD fusion, SEAP luminescence translation reporter. hit rate 0.17% among 220,000. AID 1416. Q9NZJ5. inhibition, % at 5.6 µM;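 active = inhibition above the mean inhibition of all tested compounds plus 3 SD, set separately per screening campaign, cut at about 2.9% in these data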;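 note: PERK kinase domain activated by AP20187 dimerizer at 100 nM; 0% = DMSO with dimerizer and 100% = rapamycin at 8.4 µM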
PABP1 MLLE inh: blocks PAM2 peptide binding to the PABP1 MLLE domain; P11940; GST-MLLE / FITC-PAM2 fluorescence polarization; inhibition, % at 20 µM; hit rate 0.36% among 360,000; AID 588489; in the data active = inhibition above about 35%, passing the limit was not always enough;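 note: plate controls were DMSO wells with GST-MLLE for no effect and wells lacking GST-MLLE protein for full effect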
An asterisk follows results filed as active; i = inactive; ? = inconclusive; · = no result shown; + = active, no number; ! = a repeat was not active. Unless noted, the rule behind the calls is not given here.

SMILES	PfM18AAP inh	PABP polyA inh	eIF4H FP inh	eIF4E 4G PPI	PERK inh	PABP1 MLLE inh
Cc1ccc(NC(=O)CSc2nnc(-c3ccco3)c(-c3ccco3)n2)cc1	-2	89*	100*	1	1	21
Cc1sc2ncnc(SCc3ccc(C(=O)O)cc3)c2c1C	1	4	-5	3	0	16
O=C(O)C1Nc2ccc(Br)cc2C2C=CCC12 (stereo unspecified)	9	94*	105*	·	·	18
CS(=O)(=O)N1CCN(C(=O)C(Sc2ccccc2)c2ccccc2)CC1 (stereo unspecified)	-1	6	-7	-6	0	43*
CN1CCN(c2ccc(CNC(=O)c3ccc(-c4ccc(F)c(F)c4)c4ccoc34)cc2)CC1	·	·	·	·	·	17
Nc1ccc2c(c1)C/C(=C/c1ccco1)C2=O	21	+	93*	22	1	-31
O=C(Oc1ccc2c(c1)OCO2)c1cc2c(s1)CCC2	1	55*	98*	0	2	0
CC(=O)Nc1ccc(S(=O)(=O)NCCC(=O)OCC(=O)NCc2ccccc2)cc1	·	·	·	·	·	-9
COc1ccc(N/C=C\C(=O)c2ccc(Br)cc2)cc1OC	8	3	71*	2	0	-91
O=C(O)CCn1c(CO)nc2ccccc21	1	-5	0	1	0	-3
COC(C/C=C/[C@H](O)[C@H](C)OCc1ccccc1)OC	·	·	·	·	·	5
CCOC(=O)c1cc(-c2ccc(OC)cc2)nc2c1c(C)nn2CCC(N)=S	1	-1	-4	-3	0	35*
CCN1CC(CN(C)Cc2nc(-c3ccc(OC)c4ccccc34)oc2C)CC1=O (stereo unspecified)	-6	4	6	0	0	6
Cc1ccc(S(=O)(=O)N2CCCCC2)cc1NC(=O)CNCc1ccco1	-10	2.4*	83*	-5	1	2
Nc1cc(=O)[nH]c(SCc2cccc3ccccc23)n1	-2	12	5	·	·	9
O=C(NCCc1ccccc1)C1CCCN1C(=O)NCc1ccccc1 (stereo unspecified)	-6	-11	-9	-3	0	-2
CCOC(=O)C(=O)N(C)c1c(CC)nc2c(OCCC3CCCCC3)cccn12	·	·	·	·	·	14
CCOC(=O)c1c(C)[nH]c(C(=O)CC(=O)OC)c1C	4	-5	2	-2	0	3
Cc1ccc(/C=N/c2sc3c(c2C(N)=O)CCCC3)o1	16	16	74*	-1	2	-2
CCc1nn2c(=O)cc(COc3ccc(/C=C4\C(=N)N5N=C(C)SC5=NC4=O)cc3)nc2s1	6	+	70*	21	0	-3
COCCCn1c(=N)c(C(N)=S)cc2c(=O)n3cccc(C)c3nc21	·	·	·	·	·	22
COc1ccc(-n2ccnc(SCC(=O)NC3CCCC3)c2=O)cc1OC	·	·	·	·	·	51*
Cc1[nH]nc2c1C(c1c[nH]c3ccccc13)C(C#N)=C(N)O2 (stereo unspecified)	3	2	-8	2	1	-13
Cc1cc(C)nc(/N=c2/ssnc2Cl)c1	29*	23	0	4	0	-8
Cc1ccc(SC2=C(N(C)C)C(=O)c3ccccc3C2=O)cc1	·	·	·	·	·	34
SMILES	PfM18AAP inh	PABP polyA inh	eIF4H FP inh	eIF4E 4G PPI	PERK inh	PABP1 MLLE inh
O=C(N/N=C/c1ccc([N+](=O)[O-])o1)c1cc2c(ccc3ccccc32)o1	-1	32*	76	38*	1	-5
CCOC(=O)c1c(C)n(C)c2ccc(OC(=O)c3ccco3)cc12	1	6	1	-4	1	-1
CC(C)(C)c1ccc2c(c1)OC(C(=O)N/N=C\c1ccccn1)CO2 (stereo unspecified)	2	-1	7	4	1	-5
COc1ccc(NCc2ccc([N+](=O)[O-])s2)c(OC)c1	12	+	73*	-5	1	9
COc1cc(C=NO)nc(-c2ccccn2)c1	·	·	·	·	·	-6
O=C(NCc1ccco1)c1ccc(S(=O)(=O)N2CCOCC2)cc1	23	26*	79*	2	0	27
CCc1nnc(NC(=O)CSc2nc3[nH]ncc3c(=O)[nH]2)s1	31*	-12	-1	6	1	-3
COc1ccc(S(=O)(=O)N2CCOC2CNC(=O)C(=O)NCc2ccc3c(c2)OCO3)cc1C (stereo unspecified)	·	·	·	·	·	-7
O=C(Nc1ncc2c(n1)-c1ccccc1CC2)C1CC1	3	22	2	-1	0	0
CCCSc1nnc(NC(=O)CSc2sc3c(O)cc(=O)[nH]c3c2C#N)s1	26	46*	72*	·	·	17
c1csc(C2Nc3cccc4cccc(c34)N2)c1	-18	?	?	7	0	41*
COC(=O)c1[nH]c2ccc(Br)cc2c1NC(=O)CN1CCN(C2CCCCC2)CC1	-6	51*	-12	-3	-2	-112
O=[N+]([O-])c1ccc(O)c(/C=N/n2cnc3ccccc32)c1	1	2	-4	-2	1	2
CN(CC(=O)Nc1ccc(N2CCOCC2)cc1)C(=O)Cc1ccccc1	·	·	·	·	·	1
CCOC(=O)COn1c(-c2cccc(Cl)c2)nc2ccc([N+](=O)[O-])cc21	1	11	2	0	0	26
Cc1ccc(SCC(=O)c2ccc(CC(=O)O)s2)cc1	5	21	74*	3	2	23
CC1(C)Cc2nc3sc(C(=O)NCCO)c(N)c3cc2CO1	31*	-2	6	1	0	1
COCCNC(=O)C1CC(c2ccc(F)cc2)=NO1 (stereo unspecified)	0	-2	1	-9	0	-5
Cc1ccc(C(=O)Nc2nc3ccccc3c(=O)s2)cc1	31*	-8	4	6	2	46*
C/C(=N/N=C1\SCC(=O)N1c1ccccc1)c1ccc(C)cc1	11	3	12	2	3.7*	-11
CC1(C(=O)O)Cc2ccccc2C(=O)O1 (stereo unspecified)	3	11	5	-1	0	-9
CCc1noc(C)c1C(=O)Nc1ccccc1C(C)(C)C	-4	-9	4	·	·	-35
CC(C)(C)OC(=O)NCCCCCNC(=O)c1[nH]cnc1C(=O)N[C@@H](Cc1ccccc1)C(=O)OCc1ccccc1	2	+	109*	-2	1	-5
COc1ccc(C2NC(=O)NC(C)=C2C(=O)OCC2CCCCC2)cc1OC (stereo unspecified)	-10	-2	-4	·	·	3
Cc1onc(-c2c(Cl)cccc2Cl)c1C(=O)c1ccccc1	-11	-4	9	6	-1	-22
Cc1cccc(NC(=O)CC2Nc3cccc4cccc(c34)NC2=O)c1 (stereo unspecified)	3	88*	113*	-1	0	17
CCCNC(=O)C1(C)CCN1C(=O)Cc1ccc(C(C)(C)C)cc1 (stereo unspecified)	·	·	·	·	·	-11
Cc1cc[n+](-c2[nH]c(=O)sc2/C=N/NC([S-])=Nc2ccccc2)cc1	31*	9	?	1	0	104
Cc1ccc(N2C(=O)/C(=C\c3ccc(C(C)C)cc3)N=C2SC2CCOC2=O)cc1 (stereo unspecified)	-6	0	1	-1	0	31
